As a reminder, the AC50 is the midpoint of the concentration-response curve, whichever way the signal moves.

Inconclusive results are not listed. Calls of active or inactive are those of the source. How the source made its calls, unless noted: active means hit-call score of the fitted dose curve at least 0.9, where 1 is the maximum; inactive means score below 0.9.

Assay [1] concerns the target Paired box protein Pax-6 (Homo sapiens) (UniProt P26367). The experiment in a line: ATG_Pax6_CIS: Attagene CIS-FACTORIAL HepG2 Assay for human Paired Box 6 (PAX6) (AID 2282956). The following applies: HepG2 CIS-FACTORIAL PAX6 reporter transcription, RNA readout; actives raise or lower the signal. In short, it runs like this:
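After twenty-four hours of chemical exposure, transfected HepG2 cells are harvested for RNA. Cis-promoter reporter transcripts are amplified, fluorescently labelled and sized by capillary electrophoresis, with gain and loss of signal scored against DMSO.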

Assay [2] in a line: ATG_PXRE_CIS: Attagene CIS-FACTORIAL HepG2 Assay for human Pregnane X Receptor Element (PXRE) (AID 2282957). The note with it: HepG2 Attagene CIS-FACTORIAL PXRE reporter, mRNA; actives raise or lower the signal. The essentials:
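Cells: HepG2, transiently transfected reporter units under cis promoter control. Exposure: 24 h. Detection: reporter mRNA via RT-PCR/CE fluorescence; bidirectional fitting, DMSO-referenced.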

Assay [3] can be described thus: ATG_PPRE_CIS: Attagene CIS-FACTORIAL HepG2 Assay for human Peroxisome Proliferator-activated Response Element (PPRE) (AID 2282958). The note with it: HepG2 PPRE cis-element reporter, Attagene transcription factor profiling; actives raise or lower the signal. In short, it runs like this: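 In this cell-based multiplex, a PPRE cis element drives a reporter sequence in transiently transfected HepG2 cells. Following 24 h treatment, labeled cDNA amplicons are sized and quantified by capillary electrophoresis, with DMSO defining baseline.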

Assay [4] can be described thus: ATG_RORE_CIS: Attagene CIS-FACTORIAL HepG2 Assay for human RAR-related Orphan Receptor Element (RORE) (AID 2282959). The following applies: HepG2 Attagene cis-factorial RORE reporter, mRNA; actives raise or lower the signal. In short, it runs like this: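 Endogenous factor activity at a cis response element is read as reporter transcript levels in HepG2 cells, 24 h post-dose. Transcripts are quantified by RT-PCR with capillary electrophoresis, and data fitted in both directions against DMSO.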

Assay [5] in a line: ATG_Sox_CIS: Attagene CIS-FACTORIAL HepG2 Assay for human SRY-box transcription factor (SOX) (AID 2282960). The note with it: HepG2 Attagene cis-factorial SOX reporter, mRNA; actives raise or lower the signal. In short, it runs like this:
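Measures mRNA induction of a SOX1-associated reporter in HepG2 after 24 h dosing. Fluorescently labelled RT-PCR fragments are separated by capillary electrophoresis, and gain or loss relative to DMSO control is fitted.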

Assay [6] addresses Transcription factor Sp1 (Homo sapiens) (UniProt P08047). The experiment in a line: ATG_Sp1_CIS: Attagene CIS-FACTORIAL HepG2 Assay for human Specificity Protein 1 (Sp1) (AID 2282961). The note with it: HepG2 Sp1 cis-reporter transcription, actives raise or lower the signal. In short, it runs like this:
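Cells: HepG2, transiently transfected with cis-regulated multiplexed reporters. Exposure: 24 h. Detection: reporter transcripts amplified, fluorescently labeled, restriction-digested and sized by capillary electrophoresis. Analysis: bidirectional fit relative to DMSO.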

Assay [7] is described as follows: ATG_SREBP_CIS: Attagene CIS-FACTORIAL HepG2 Assay for human Sterol Regulatory Element Binding (SREBP) (AID 2282962). The following applies: HepG2 Attagene cis-factorial SREBP reporter, mRNA; actives raise or lower the signal. In short, it runs like this:
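Twenty-four hours after chemical dosing of transfected HepG2 cultures, reporter RNA was converted to cDNA, amplified, end-labelled with 6-FAM and resolved by capillary electrophoresis. Responses were fitted relative to DMSO.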

Assay [8] concerns the target Signal transducer and activator of transcription 3 (Homo sapiens) (UniProt P40763). The experiment in a line: ATG_STAT3_CIS: Attagene CIS-FACTORIAL HepG2 Assay for human Signal Transducer and Activator of Transcription 3 (STAT3) (AID 2282963). The note with it: HepG2, Attagene cis-factorial STAT3 reporter transcription; actives raise or lower the signal. The essentials:
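After a 24 h compound incubation, total RNA from MRTU-transfected HepG2 cells was converted to cDNA and reporter sequences PCR-amplified, labelled and profiled by capillary electrophoresis. Gain and loss of signal were referenced to DMSO.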

A short description of assay [9]: ATG_TA_CIS: Attagene CIS-FACTORIAL HepG2 Assay for human TA Basal Promoter (AID 2282964). The following applies: HepG2 Attagene CIS-factorial TA basal promoter reporter; actives raise or lower the signal. In short, it runs like this:
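Multiplexed mRNA reporter assay, HepG2, 24 h. Reporter cDNA amplified, 6-FAM primer-extended, HpaI-cut, CE-sized; DMSO = negative control and baseline.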

Assay [10] can be described thus: ATG_TCF_b_cat_CIS: Attagene CIS-FACTORIAL HepG2 Assay for human T-Cell-Factor with beta-catenin (TCF/b-cat) (AID 2282965). The following applies: HepG2 TCF/beta-catenin cis-reporter transcription, actives raise or lower the signal. In short, it runs like this: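 Measured: reporter mRNA in HepG2 transiently transfected with cis-promoter reporter units, 24 h after chemical addition. Fitting was bidirectional, DMSO as negative control.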

Assay [11] is described as follows: ATG_TAL_CIS: Attagene CIS-FACTORIAL HepG2 Assay for human TAL Basal Promoter (AID 2282966).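 Further: background control endpoint measuring basal TAL promoter reporter mRNA not a specific factor.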 The following applies: HepG2 Attagene cis-factorial TAL promoter reporter; actives raise or lower the signal. In short, it runs like this: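 RT-PCR plus capillary electrophoresis quantifies reporter mRNA induction in transiently transfected HepG2 cells after 24 h chemical treatment. DMSO serves as negative control and baseline for bidirectional fitting.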

A short description of assay [12]: ATG_TGFb_CIS: Attagene CIS-FACTORIAL HepG2 Assay for human Transforming Growth Factor (TGF) (AID 2282967). The note with it: HepG2 Attagene CIS TGFb reporter, mRNA transcription; actives raise or lower the signal. In short, it runs like this:
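Transcript-level reporter readout: HepG2 transfectants, 24 h exposure, RNA to cDNA, reporter-specific PCR, fluorescent primer extension, capillary sizing against ROX standards. Gain- or loss-of-signal relative to DMSO.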

The nature of assay [13]: ATG_VDRE_CIS: Attagene CIS-FACTORIAL HepG2 Assay for human Vitamin D Receptor Element (VDRE) (AID 2282968). The following applies: HepG2 VDRE cis-reporter transcription, actives raise or lower the signal. The essentials:
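In transiently transfected HepG2 liver cells, gain or loss of reporter mRNA after 24 h exposure is scored relative to DMSO, using fluorescence detection by capillary electrophoresis of RT-PCR products.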

In assay [14] the target is Nuclear receptor subfamily 1 group I member 3 (Homo sapiens) (UniProt Q14994). The experiment in a line: ATG_CAR_TRANS: Attagene TRANS-FACTORIAL HepG2 Assay for human Constitutive Androstane Receptor (CAR) (AID 2282969; active means hit-call score of the fitted dose curve at least 0.9, where 1 is the maximum;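 further: activators raise reporter mRNA above DMSO so AC50 marks induction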). The note with it: HepG2 Attagene TRANS-FACTORIAL CAR reporter. The essentials: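 Readout is reporter mRNA induction, quantified by fluorescent primer extension and capillary electrophoresis after RT-PCR. Cells were HepG2 transiently carrying chimeric NR-Gal4 constructs with GAL4-UAS reporters, treated for 24 h; activity scored upward from DMSO.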
Sequence of Nuclear receptor subfamily 1 group I member 3 (Homo sapiens) (Q14994 whole entry, looked up, the tested form may be a part): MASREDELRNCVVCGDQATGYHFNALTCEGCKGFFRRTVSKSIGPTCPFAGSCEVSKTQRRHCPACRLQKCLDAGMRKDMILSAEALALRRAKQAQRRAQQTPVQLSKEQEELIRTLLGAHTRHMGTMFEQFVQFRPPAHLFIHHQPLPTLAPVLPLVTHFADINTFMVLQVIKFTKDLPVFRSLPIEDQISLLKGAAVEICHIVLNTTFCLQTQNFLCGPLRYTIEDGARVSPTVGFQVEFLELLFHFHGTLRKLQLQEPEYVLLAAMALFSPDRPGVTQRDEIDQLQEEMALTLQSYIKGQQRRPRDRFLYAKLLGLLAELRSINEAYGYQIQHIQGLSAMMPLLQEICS

Assay [15] has as its target Estrogen receptor (Homo sapiens) (UniProt P03372). The experiment in a line: ATG_ERa_TRANS: Attagene TRANS-FACTORIAL HepG2 Assay for human Estrogen Receptor alpha (ERa) (AID 2282970; active means hit-call score of the fitted dose curve at least 0.9, where 1 is the maximum). The following applies: HepG2 Attagene TRANS ERa GAL4 reporter, mRNA. In short, it runs like this:
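Cells: HepG2, transiently transfected. Construct: GAL4-UAS reporter units regulated by exogenous NR-Gal4 chimeras. Time: 24 h. Detection: reporter mRNA by RT-PCR, capillary electrophoresis, fluorescence. Baseline: DMSO, upward fitting.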

In assay [16] the target is X-box-binding protein 1 (Homo sapiens) (UniProt P17861). The experiment in a line: ATG_Xbp1_CIS: Attagene CIS-FACTORIAL HepG2 Assay for human X-box Binding Protein 1 (XBP1) (AID 2282972). The following applies: HepG2 XBP1 cis-element reporter, Attagene multiplex; actives raise or lower the signal. The essentials:
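After a 24-hour chemical exposure of HepG2 cells carrying cis-regulated reporters, reporter mRNA levels are assessed. Quantification uses RT-PCR, 6-FAM labelling and capillary electrophoresis. Gain- or loss-of-signal is fitted against DMSO.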

A short description of assay [17]: ATG_M_19_TRANS: Attagene TRANS-FACTORIAL HepG2 Assay for M19 Transcription Factor (Internal Marker) (AID 2282974; active means hit-call score of the fitted dose curve at least 0.9, where 1 is the maximum). The note with it: HepG2 Attagene TRANS-FACTORIAL M19 internal marker reporter. In short, it runs like this:
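Reporter mRNA induction was measured in transfected HepG2 cells 24 h after dosing. Endpoint fitted upward relative to DMSO and serves as a background control within the multiplexed TRANS panel.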

For assay [18], the target named is Steroid hormone receptor ERR1 (Homo sapiens) (UniProt P11474). The experiment in a line: ATG_ERRa_TRANS: Attagene TRANS-FACTORIAL HepG2 Assay for human Estrogen-Related Receptor alpha (ERRa) (AID 2282971; active means hit-call score of the fitted dose curve at least 0.9, where 1 is the maximum). The following applies: HepG2 Attagene TRANS reporter, ERRa transactivation. In short, it runs like this:
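Reporter transcripts from ERRa-Gal4 chimera activity measured in transiently transfected human HepG2 cells 24 hours after dosing, using RT-PCR with 6-FAM primer extension, HpaI digestion and capillary electrophoresis; DMSO is baseline.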

Sequence of Signal transducer and activator of transcription 3 (Homo sapiens) (P40763 whole entry, looked up): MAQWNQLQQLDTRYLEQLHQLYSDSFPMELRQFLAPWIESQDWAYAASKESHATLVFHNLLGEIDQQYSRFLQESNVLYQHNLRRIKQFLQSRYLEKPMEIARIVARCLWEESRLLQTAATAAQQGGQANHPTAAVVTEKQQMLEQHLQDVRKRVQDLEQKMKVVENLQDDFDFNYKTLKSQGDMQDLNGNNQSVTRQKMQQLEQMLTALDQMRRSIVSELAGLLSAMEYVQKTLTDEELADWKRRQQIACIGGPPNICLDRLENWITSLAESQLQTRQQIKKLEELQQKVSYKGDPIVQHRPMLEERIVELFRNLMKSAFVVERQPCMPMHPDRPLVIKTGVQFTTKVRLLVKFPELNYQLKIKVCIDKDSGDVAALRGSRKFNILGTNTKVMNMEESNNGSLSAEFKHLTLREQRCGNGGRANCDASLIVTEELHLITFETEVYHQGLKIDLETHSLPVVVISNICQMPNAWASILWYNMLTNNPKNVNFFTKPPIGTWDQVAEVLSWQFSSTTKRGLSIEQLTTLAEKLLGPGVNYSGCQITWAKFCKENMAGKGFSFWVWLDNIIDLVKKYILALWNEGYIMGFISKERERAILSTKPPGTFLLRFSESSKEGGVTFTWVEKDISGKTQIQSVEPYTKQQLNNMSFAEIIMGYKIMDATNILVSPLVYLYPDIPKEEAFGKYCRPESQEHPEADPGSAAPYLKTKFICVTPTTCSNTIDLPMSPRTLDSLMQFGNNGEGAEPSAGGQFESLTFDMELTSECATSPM
Sequence of X-box-binding protein 1 (Homo sapiens) (P17861 whole entry, looked up): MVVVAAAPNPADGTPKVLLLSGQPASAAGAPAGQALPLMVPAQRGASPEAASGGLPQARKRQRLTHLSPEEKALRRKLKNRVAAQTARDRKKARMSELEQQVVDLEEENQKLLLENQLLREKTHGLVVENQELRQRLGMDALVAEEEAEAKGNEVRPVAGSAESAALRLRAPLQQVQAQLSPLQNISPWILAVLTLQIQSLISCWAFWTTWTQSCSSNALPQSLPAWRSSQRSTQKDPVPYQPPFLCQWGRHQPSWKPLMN
Sequence of Estrogen receptor (Homo sapiens) (P03372 whole entry, looked up, the tested form may be a part): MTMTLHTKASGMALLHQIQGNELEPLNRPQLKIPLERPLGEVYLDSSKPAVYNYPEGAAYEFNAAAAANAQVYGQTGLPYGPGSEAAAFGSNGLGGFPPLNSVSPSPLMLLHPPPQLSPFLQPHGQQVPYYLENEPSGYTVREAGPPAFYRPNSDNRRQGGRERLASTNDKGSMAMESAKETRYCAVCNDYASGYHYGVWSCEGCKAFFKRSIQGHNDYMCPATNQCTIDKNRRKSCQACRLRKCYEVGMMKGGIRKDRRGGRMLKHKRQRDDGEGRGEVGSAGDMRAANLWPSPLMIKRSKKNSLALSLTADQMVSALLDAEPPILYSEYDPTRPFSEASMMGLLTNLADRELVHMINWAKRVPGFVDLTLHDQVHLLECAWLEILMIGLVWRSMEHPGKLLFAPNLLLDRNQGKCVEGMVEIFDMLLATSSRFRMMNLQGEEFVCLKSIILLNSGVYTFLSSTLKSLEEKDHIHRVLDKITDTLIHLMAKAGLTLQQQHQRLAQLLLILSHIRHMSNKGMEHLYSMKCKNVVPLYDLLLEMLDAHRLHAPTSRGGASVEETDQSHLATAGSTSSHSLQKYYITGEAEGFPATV
Sequence of Transcription factor Sp1 (Homo sapiens) (P08047 whole entry, looked up): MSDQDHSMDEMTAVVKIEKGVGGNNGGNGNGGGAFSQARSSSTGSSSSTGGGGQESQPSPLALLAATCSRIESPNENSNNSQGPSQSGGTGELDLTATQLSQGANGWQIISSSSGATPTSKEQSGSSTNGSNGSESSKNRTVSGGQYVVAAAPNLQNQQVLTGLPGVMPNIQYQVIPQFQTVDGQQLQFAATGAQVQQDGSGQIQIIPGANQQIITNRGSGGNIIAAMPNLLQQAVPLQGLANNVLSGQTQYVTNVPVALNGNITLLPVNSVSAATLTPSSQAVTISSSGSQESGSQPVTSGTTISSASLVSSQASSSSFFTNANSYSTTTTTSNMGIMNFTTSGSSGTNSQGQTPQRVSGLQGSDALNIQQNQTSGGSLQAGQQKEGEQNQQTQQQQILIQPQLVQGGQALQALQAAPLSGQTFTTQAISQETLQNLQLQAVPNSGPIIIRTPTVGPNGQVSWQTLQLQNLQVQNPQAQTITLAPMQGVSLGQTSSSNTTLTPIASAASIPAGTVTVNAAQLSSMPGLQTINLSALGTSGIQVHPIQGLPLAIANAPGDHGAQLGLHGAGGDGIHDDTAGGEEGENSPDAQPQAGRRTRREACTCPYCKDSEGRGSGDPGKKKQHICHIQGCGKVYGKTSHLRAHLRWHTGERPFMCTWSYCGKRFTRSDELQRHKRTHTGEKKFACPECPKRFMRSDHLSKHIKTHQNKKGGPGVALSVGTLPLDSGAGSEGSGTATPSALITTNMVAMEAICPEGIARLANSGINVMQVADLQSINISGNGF
Sequence of Paired box protein Pax-6 (Homo sapiens) (P26367 whole entry, looked up): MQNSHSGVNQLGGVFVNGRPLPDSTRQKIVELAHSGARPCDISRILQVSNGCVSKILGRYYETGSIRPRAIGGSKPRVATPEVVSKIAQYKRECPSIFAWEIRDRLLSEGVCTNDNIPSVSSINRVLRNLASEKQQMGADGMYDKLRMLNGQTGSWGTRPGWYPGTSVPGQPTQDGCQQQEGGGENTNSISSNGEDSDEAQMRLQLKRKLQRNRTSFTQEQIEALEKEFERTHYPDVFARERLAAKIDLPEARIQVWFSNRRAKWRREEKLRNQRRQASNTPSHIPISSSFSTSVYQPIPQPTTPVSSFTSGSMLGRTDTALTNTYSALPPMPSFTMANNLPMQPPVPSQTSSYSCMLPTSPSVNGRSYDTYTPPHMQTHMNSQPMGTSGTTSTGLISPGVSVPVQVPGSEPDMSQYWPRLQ
Sequence of Steroid hormone receptor ERR1 (Homo sapiens) (P11474 whole entry, looked up, the tested form may be a part): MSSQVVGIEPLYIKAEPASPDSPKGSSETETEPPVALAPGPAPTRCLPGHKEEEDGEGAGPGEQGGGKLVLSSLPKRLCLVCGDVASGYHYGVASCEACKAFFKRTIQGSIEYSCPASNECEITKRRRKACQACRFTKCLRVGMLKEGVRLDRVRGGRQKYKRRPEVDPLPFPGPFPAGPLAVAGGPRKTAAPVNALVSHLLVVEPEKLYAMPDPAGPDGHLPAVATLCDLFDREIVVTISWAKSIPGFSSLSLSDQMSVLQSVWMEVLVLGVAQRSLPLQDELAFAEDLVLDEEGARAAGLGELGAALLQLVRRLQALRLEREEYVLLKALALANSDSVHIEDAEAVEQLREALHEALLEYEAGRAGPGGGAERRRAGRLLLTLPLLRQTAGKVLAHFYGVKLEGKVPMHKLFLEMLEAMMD

In the case of `CCCN(CCC)c1c([N+](=O)[O-])cc(C(C)C)cc1[N+](=O)[O-]`, the call in assay [1], in assay [3], in assay [4], in assay [5], in assay [6] and in [7] was inactive. Further, the call in [8], in assay [9], in assay [10], in assay [11], in assay [12] and in assay [13] was inactive. The call in assay [14], in assay [15], in assay [16] and in assay [17] was inactive. Besides, in assay [2], the AC50 was 1.08 µM (active).

Regarding `N#Cc1cc([N+](=O)[O-])ccc1N`, the outcome in [1], in assay [2], in [3], in assay [4], in [6] and in assay [7] was inactive. The outcome in assay [8], in assay [9], in [10], in assay [11], in assay [12] and in assay [13] was inactive. The result in assay [14], in [15], in assay [18] and in assay [16] was inactive.

For the compound `CC(C)(C)N(NC(=O)c1ccc(Cl)cc1)C(=O)c1ccccc1`, the result in [1], in [3], in assay [4], in assay [5], in assay [6] and in assay [7] was inactive. Besides, the result in assay [8], in assay [9], in assay [10], in assay [11], in [12] and in assay [13] was inactive. Further, the compound was classed as inactive in [15] and in assay [16]. The half-maximal activity concentration (AC50) in assay [2] was 4.36 µM (active).

On to `CCOC(=O)c1ccccc1N`, for which the call in assay [1], in [3], in [4], in assay [5], in assay [6] and in assay [7] was inactive. In addition, the compound was classed as inactive in assay [8], in assay [9], in [10], in assay [11], in [12] and in assay [13]. Besides, the outcome in assay [15] and in assay [16] was inactive. Also, the AC50 in [2] is 39.6 µM (active).

Consider `C=C(C)C(=O)OCC1CO1` (stereo not drawn), for which the call in [1], in assay [2], in assay [3], in [4], in assay [5] and in assay [6] was inactive. Further, the outcome in assay [7], in assay [8], in assay [9], in assay [10], in assay [11] and in assay [12] was inactive. Further, the outcome in [13] and in assay [16] was inactive.

In the case of `CCCCN(CCCC)N=O`, the compound was classed as inactive in assay [1], in assay [4], in assay [5], in [6], in assay [7] and in assay [8]. Further, the outcome in assay [9], in assay [10], in assay [11], in [12], in [15] and in assay [16] was inactive. In addition, the AC50 in [2] was 42.7 µM (active).

`O=C(O)C1C(C(=O)O)C2(Cl)C(Cl)=C(Cl)C1(Cl)C2(Cl)Cl` (stereo not drawn): the compound was called inactive in assay [1], in assay [2], in assay [4], in assay [5], in assay [6] and in assay [7]. Moreover, the compound was classed as inactive in assay [8], in assay [9], in [10], in assay [11], in assay [12] and in assay [15]. The compound was called inactive in [16].

The record behind these values is PubChem BioAssay (EPA / NIEHS).
